The text below walks through data of PubChem BioAssay (NCI).

About 83,000 compounds went through this panel and 20% of them were active in at least one assay; those are over-represented in the sample as a whole.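 Note: values are percent growth. 100 is the growth of untreated cells, values between 100 and 0 indicate rising inhibition; between -100 and 0 indicates cell death.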 Values without a mark were called inactive. Calls of active or inactive are those of the source. The calls were made as follows: active = growth percent below 10; inactive = the rest.

Experiment in all cases: NCI-60 one-dose screen, 48 h (100 = growth as untreated, 0 = no growth, -100 = all killed)
Settings in all cases: 10 µM

Assay [1] relates to HCT-15 colon.
The test system of assay [2] is HT29 colon.
Assay [3] concerns SNB-75 CNS.
Assay [4] has as its system U251 CNS.
Assay [5] concerns PC-3 prostate.
In assay [6] the test system is SK-MEL-5 melanoma.
Assay [7] deals with UACC-62 melanoma.
For assay [8], the system named is LOX IMVI melanoma.
Assay [9] relates to SK-MEL-28 melanoma.
The test system of assay [10] is SK-MEL-2 melanoma.
The subject of assay [11] is EKVX NSCLC.
The subject of assay [12] is SN12C renal.
Assay [13] relates to UO-31 renal.
The test system of assay [14] is ACHN renal.
In assay [15] the test system is CAKI-1 renal.
In assay [16] the test system is A498 renal.
The subject of assay [17] is CCRF-CEM leukemia.
Assay [18] relates to MOLT-4 leukemia.
For assay [19], the system named is TK-10 renal.

Consider `CC(=O)Nc1nc(C)c(C(=O)N/N=C/c2cccn2C)s1`, for which the growth in assay [1] was 106%; in assay [2] it was 101%; in assay [3], 109%; in assay [4], 103%; in [5] it was 94.9%; in assay [6], 98.4%. Further, the growth in [7] was 87.7%; in [8], 98.4%; in assay [9] it was 105%; in assay [10], 43.6%; in assay [11] it was 103%; in assay [12] it was 94.5%. Besides, the growth was 93.7% in assay [13]; 107% in assay [14]; 111% in assay [15]; 89.6% in assay [16]; 98.8% in assay [17]; 100% in assay [18].
With `O=S(=O)(NCl)c1ccccc1`, the growth in assay [1] was 102%; in assay [2] it was 106%; in assay [3], 84.3%; in assay [4], 95.9%; in assay [5] it was 99.1%; in assay [6], 103%. The growth in assay [7] is 106%; in [8], 97.1%; in assay [9] it was 97.1%; in assay [10], 109%; in [12], 106%; in assay [13], 83.1%. Besides, the growth in assay [19] was 96.2%; in assay [14], 105%; in [15], 94.7%; in assay [16] it was 97.5%; in assay [17] it was 92.5%; in [18], 98.3%.
For the compound `c1ccc(CC(NCCNC(Cc2ccccc2)c2ccccc2)c2ccccc2)cc1` (stereo not drawn), the growth is 15.5% in assay [1]; -27.7% (active) in assay [2]; 63.3% in [3]; 13% in [4]; 24.2% in assay [5]; -52.3% (active) in [6]. The growth in [7] is 16%; in [8], -87.9% (active); in [9], 50.2%; in assay [10], 69.8%; in assay [11] it was 23%; in assay [13], 27.3%. The growth in [19] is 61.1%; in assay [14], 20.6%; in assay [15], 7.43% (active); in assay [16] it was 61.8%; in assay [17] it was 10.1%; in [18], -13.2% (active).
In the case of `C=CCNC(=S)NN`, the growth was 90.7% in [1]; 55.5% in assay [2]; 95.3% in assay [3]; 77.4% in [4]; 58.4% in assay [5]; 99.5% in assay [6]. Also, the growth in assay [7] was 99.6%; in assay [8] it was 97.3%; in assay [9], 104%; in assay [10] it was 99.1%; in assay [12] it was 81.7%; in assay [13], 61.7%. Further, the growth in assay [19] is 96.2%; in [14], 94.1%; in assay [15], 91.6%; in [16], 81%; in assay [17] it was 63.2%; in [18], 64.6%.
For the compound `COc1ccc(-c2cc(/C=C/C(=O)c3ccc(N)cc3)[nH]n2)cc1OC`, the growth in [1] is 26%; in assay [2], 22.6%; in [3] it was 36.8%; in [4], 28.5%; in [5], 41.8%; in assay [6], 63.4%. Moreover, the growth in assay [7] is 71.2%; in assay [8], -45.5% (active); in assay [9] it was 41.9%; in [10], 80.8%; in [12] it was 35.1%; in assay [13], 27.3%. Besides, the growth in assay [19] was 39.3%; in [14] it was 50.5%; in [15] it was 31%; in assay [16], 52.8%; in [17] it was 7.41% (active); in assay [18] it was 7.23% (active).
Regarding `Cc1nn2c(/C=C3/C(=O)Nc4ccc(Cl)cc43)c(-c3ccccc3)nc2s1`, the growth in assay [1] is 57.1%; in assay [2] it was 35.1%; in assay [3], -35.4% (active); in assay [4] it was 34.8%; in [5], 32.3%; in [6], 26.3%. Moreover, the growth is 39.3% in [7]; 45.3% in assay [8]; 29.2% in assay [9]; 32.7% in [10]; 52.7% in [12]; 29.6% in assay [13]. The growth in [14] is 30.1%; in assay [15] it was 53.4%; in assay [16], 43.8%; in assay [17], 50.7%; in assay [18], 57.2%.
As to `O=[N+]([O-])c1ccc(Br)o1`, the growth in [1] is 105%; in assay [2], 95.8%; in [3] it was 97.5%; in assay [4], 103%; in assay [5], 98.8%; in assay [7], 103%. Also, the growth was 93.9% in assay [8]; 104% in [9]; 94.4% in [10]; 101% in assay [11]; 90% in [13]; 96.4% in assay [19]. Besides, the growth is 100% in [14], 98.3% in assay [15], 102% in assay [16] and 114% in assay [17].
Regarding `Cc1nc(Nc2nc3ccccc3o2)nc(-c2cccc([N+](=O)[O-])c2)c1C(=O)Nc1ccc(F)c(Cl)c1`, the growth in [1] is 15.5%; in assay [2], 6.31% (active); in assay [3] it was 17.8%; in [4] it was 3.14% (active); in [5], 6.84% (active); in assay [6] it was 0.624% (active). For the same compound, the growth in [7] is 17.1%; in assay [8], 0.0269% (active); in [9], 13.2%; in [10] it was -33.7% (active); in [12], 7.04% (active); in [13] it was 11.3%. In addition, the growth in assay [19] is 8.62% (active); in [14], 12.9%; in assay [15], 9.69% (active); in assay [17] it was 22.8%; in assay [18] it was -23.7% (active).
In the case of `COC(=O)c1c(C)nc(Nc2nc3ccccc3s2)nc1-c1ccc(Cl)cc1Cl`, the growth was 92.2% in assay [1]; 114% in [2]; 87.2% in assay [3]; 111% in assay [4]; 91.3% in assay [5]; 105% in [6]. For the same compound, the growth in assay [7] is 96.1%; in assay [8], 101%; in assay [9] it was 109%; in assay [10] it was 120%; in assay [12], 99.8%; in assay [13], 81.2%. The growth was 120% in [19]; 96.7% in assay [14]; 99.6% in assay [15]; 100% in assay [16]; 95% in [17]; 84.7% in assay [18].
